In publication PMC7862700, “An all-to-all approach to the identification of sequence-specific readers for epigenetic DNA modifications on cytosine” one finds binding signal data, which are given here for one sequence.

What all share (assay): DAPPL (digital affinity profiling via proximity ligation, sequencing); 10 mM Tris-HCl pH 7.5, 50 mM NaCl, 1 mM DTT, 4% glycerol, room temperature, 30 min; GST-TFs on glutathione beads, 16-mer random dsDNA library, 0.1% formaldehyde crosslink after washing; high values mean tight binding
Common to all, as to settings: protein: recombinant; tags: N-terminal GST; dsDNA, one strand shown

The target in one assay is T1, FLI1 (Homo sapiens, UniProt Q01543 1-452).
T1 sequence: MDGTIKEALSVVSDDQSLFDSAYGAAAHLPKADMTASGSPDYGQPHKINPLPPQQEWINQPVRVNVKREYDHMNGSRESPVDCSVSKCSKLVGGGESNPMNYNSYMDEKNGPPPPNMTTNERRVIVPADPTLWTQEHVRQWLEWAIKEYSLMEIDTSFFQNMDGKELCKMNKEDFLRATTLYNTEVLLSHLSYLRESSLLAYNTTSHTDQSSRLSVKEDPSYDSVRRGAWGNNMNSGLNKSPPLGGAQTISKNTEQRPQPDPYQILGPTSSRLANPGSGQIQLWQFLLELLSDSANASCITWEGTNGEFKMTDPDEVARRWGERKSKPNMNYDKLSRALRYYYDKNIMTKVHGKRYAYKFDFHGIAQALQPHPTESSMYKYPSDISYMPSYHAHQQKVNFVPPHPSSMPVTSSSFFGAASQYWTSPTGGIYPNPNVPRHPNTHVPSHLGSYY
In a few lines: (§1)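 Human transcription factors fused to GST were expressed in yeast, captured on glutathione beads, given DNA barcodes and pooled with a GST-only negative control. Pools were incubated with 200 nmole of a 16-mer random double-stranded DNA library in Tris/NaCl/DTT/glycerol buffer at room temperature for 30 min. They were then washed, crosslinked with 0.1% formaldehyde, proximity-ligated (BsaI/T4 ligase, 1 h, 37 °C), PCR-amplified and sequenced on an Illumina NextSeq500. Binding signal is each 6-mer's read frequency for a factor divided by its frequency for the GST control.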

In another assay the target is T2, ELK1 (Homo sapiens, UniProt P19419 1-428).
T2 sequence: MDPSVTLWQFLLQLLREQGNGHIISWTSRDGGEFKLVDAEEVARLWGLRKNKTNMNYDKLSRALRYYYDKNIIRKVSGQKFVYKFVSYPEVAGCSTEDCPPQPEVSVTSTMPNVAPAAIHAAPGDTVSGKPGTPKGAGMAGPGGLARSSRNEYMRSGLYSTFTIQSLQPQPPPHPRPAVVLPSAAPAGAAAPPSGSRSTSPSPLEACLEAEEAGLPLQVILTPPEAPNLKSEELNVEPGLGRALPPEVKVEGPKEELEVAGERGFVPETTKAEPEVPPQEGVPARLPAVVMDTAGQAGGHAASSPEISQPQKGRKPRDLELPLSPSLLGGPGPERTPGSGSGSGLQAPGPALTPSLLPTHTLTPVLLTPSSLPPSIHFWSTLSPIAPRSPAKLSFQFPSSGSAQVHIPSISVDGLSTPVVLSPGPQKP
In a few lines: as §1

In a further assay the target is T3, GABPA (Homo sapiens, UniProt Q06546 1-454).
T3 sequence: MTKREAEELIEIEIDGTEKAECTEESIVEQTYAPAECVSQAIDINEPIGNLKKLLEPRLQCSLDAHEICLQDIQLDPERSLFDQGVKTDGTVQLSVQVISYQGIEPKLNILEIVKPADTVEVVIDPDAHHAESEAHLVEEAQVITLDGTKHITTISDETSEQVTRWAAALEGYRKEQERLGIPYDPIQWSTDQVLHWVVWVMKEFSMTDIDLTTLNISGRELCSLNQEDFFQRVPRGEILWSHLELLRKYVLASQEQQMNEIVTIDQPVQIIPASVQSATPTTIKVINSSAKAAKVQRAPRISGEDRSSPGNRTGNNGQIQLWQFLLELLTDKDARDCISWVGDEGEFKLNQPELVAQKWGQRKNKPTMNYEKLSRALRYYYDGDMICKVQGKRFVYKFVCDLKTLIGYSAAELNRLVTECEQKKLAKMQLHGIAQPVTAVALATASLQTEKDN
In a few lines: as §1

The target in the next assay is ELF1 (Homo sapiens, UniProt P32519 1-619). In a few lines: as §1
Chain of ELF1 (P32519 whole entry): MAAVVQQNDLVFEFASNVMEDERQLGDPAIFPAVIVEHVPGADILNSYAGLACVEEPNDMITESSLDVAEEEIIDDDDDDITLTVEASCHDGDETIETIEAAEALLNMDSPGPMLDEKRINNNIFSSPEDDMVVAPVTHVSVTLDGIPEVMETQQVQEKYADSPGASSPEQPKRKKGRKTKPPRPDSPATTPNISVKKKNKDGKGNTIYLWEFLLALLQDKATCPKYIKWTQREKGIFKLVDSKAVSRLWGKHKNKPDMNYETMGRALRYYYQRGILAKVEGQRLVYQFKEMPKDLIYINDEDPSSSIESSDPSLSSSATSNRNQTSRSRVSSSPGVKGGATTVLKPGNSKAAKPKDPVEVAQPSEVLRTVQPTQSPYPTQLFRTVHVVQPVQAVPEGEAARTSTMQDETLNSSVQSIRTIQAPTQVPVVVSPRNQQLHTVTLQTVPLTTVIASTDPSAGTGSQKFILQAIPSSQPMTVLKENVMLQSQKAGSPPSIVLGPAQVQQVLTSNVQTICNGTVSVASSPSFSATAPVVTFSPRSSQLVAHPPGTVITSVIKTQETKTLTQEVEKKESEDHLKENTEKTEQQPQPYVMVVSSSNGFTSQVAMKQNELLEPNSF
The next assay concerns the target T4, EHF (Homo sapiens, UniProt Q9NZC4 1-300).
T4 sequence: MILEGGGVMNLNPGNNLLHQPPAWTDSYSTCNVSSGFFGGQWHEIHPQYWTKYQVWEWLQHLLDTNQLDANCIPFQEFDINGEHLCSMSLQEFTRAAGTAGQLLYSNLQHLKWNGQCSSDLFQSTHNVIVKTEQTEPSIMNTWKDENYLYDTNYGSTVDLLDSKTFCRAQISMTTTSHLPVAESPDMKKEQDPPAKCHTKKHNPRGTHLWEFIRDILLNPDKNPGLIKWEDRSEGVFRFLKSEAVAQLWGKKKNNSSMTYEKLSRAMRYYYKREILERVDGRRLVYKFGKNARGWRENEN
The gist of the method: as §1

Another assay addresses SPIB (Homo sapiens, UniProt Q01892 1-262). The gist of the method:
as §1

The target in the next assay is T5, ELK3 (Homo sapiens, UniProt P41970 1-407).
T5 sequence: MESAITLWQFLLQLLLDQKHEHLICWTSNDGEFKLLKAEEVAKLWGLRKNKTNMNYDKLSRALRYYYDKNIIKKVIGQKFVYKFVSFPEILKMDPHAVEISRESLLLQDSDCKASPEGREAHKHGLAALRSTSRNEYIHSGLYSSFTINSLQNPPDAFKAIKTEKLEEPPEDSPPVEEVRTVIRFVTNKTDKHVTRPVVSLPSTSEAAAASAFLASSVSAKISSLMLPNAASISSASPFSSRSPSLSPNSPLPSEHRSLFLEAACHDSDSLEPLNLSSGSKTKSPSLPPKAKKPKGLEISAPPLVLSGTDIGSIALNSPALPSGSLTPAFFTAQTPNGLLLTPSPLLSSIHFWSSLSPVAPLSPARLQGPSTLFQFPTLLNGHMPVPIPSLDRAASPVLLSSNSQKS
The gist of the method: as §1

A further assay has as its target T6, SPIC (Homo sapiens, UniProt Q8N5J4 1-248).
T6 sequence: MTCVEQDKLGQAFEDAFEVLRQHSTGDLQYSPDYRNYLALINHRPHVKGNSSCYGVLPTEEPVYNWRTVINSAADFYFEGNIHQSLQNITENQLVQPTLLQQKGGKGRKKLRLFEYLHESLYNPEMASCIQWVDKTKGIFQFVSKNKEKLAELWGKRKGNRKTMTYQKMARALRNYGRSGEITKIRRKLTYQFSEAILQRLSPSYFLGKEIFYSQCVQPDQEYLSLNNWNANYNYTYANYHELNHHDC
In a few lines:
as §1

The target of the next assay is ELF4 (Homo sapiens, UniProt Q99607 1-663). In a few lines:
as §1

For another assay, the target named is T7, ELK4 (Homo sapiens, UniProt P28324-2 1-405).
T7 sequence: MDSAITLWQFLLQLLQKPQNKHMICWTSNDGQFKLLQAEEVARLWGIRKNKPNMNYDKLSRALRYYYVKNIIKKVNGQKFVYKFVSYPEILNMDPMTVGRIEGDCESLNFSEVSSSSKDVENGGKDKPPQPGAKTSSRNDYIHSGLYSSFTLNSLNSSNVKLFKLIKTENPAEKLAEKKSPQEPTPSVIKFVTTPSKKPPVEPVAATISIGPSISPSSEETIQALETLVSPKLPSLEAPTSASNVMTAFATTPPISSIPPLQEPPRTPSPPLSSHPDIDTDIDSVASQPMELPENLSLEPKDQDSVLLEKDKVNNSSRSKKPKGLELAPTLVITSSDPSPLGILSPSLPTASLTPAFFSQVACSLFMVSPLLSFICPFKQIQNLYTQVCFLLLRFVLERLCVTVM
The gist of the method: as §1

The target in the next assay is T8, ELF3 (Homo sapiens, UniProt P78545 1-371).
T8 sequence: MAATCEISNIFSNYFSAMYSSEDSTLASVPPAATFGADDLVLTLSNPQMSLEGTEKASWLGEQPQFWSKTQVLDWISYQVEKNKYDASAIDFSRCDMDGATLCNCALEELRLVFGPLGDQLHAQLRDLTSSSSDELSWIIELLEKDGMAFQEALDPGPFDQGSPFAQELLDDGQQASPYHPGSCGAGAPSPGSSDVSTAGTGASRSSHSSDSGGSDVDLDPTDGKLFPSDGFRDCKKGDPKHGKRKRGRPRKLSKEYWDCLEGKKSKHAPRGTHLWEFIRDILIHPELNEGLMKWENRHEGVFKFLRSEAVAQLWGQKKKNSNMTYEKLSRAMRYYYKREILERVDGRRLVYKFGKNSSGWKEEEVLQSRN
In a few lines: as §1

For a further assay, the target named is ETV1 (Homo sapiens, UniProt P50549 1-477). The gist of the method:
as §1

The target in another assay is T9, ERF (Homo sapiens, UniProt P50548 1-548).
T9 sequence: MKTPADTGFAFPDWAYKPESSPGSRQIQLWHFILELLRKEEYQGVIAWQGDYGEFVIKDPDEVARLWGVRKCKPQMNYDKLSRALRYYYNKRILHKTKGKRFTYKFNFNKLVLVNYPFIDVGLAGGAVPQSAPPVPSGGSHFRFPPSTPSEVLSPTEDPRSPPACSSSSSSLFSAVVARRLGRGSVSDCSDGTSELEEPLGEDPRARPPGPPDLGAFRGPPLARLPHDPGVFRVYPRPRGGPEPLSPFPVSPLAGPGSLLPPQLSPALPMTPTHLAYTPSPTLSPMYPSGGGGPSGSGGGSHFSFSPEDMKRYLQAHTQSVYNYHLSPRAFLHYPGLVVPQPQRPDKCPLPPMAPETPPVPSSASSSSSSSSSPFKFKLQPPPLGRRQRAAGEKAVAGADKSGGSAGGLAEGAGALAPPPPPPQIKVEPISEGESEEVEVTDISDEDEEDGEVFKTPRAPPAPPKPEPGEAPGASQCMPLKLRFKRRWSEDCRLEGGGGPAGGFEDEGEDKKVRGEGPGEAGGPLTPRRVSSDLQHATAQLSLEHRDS
The gist of the method:
as §1

In another assay the target is T10, ETV3L (Homo sapiens, UniProt Q6ZN32 1-361).
T10 sequence: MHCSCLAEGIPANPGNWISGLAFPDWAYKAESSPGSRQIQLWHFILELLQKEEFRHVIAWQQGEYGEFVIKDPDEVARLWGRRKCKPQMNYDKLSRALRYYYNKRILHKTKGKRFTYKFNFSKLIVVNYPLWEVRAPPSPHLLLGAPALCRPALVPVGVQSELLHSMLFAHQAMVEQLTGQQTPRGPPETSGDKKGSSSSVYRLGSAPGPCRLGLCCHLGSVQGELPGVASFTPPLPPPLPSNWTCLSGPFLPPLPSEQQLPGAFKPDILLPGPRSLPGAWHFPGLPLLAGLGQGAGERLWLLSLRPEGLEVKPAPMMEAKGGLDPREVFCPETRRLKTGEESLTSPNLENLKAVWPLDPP
In a few lines: as §1

The target in a further assay is T11, ETV7 (Homo sapiens, UniProt Q9Y603 1-341).
T11 sequence: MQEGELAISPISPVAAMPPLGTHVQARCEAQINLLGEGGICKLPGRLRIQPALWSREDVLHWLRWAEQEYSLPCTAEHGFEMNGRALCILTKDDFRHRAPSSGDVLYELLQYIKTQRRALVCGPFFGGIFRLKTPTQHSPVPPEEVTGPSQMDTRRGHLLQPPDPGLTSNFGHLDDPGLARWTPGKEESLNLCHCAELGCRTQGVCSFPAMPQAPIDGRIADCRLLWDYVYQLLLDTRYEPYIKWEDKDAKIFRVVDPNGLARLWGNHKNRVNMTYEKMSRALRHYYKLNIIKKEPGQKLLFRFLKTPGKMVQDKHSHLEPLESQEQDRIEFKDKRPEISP
In a few lines: as §1

Another assay deals with T12, ETV3 (Homo sapiens, UniProt P41162-2 1-143).
T12 sequence: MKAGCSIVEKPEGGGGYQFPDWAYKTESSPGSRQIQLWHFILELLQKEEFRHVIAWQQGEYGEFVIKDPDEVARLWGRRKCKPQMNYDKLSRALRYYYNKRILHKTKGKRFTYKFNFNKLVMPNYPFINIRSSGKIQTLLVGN
The gist of the method: as §1

For a further assay, the target named is ETV6 (Homo sapiens, UniProt P41212 1-452). The gist of the method:
as §1

Chain of ETV1 (P50549 whole entry): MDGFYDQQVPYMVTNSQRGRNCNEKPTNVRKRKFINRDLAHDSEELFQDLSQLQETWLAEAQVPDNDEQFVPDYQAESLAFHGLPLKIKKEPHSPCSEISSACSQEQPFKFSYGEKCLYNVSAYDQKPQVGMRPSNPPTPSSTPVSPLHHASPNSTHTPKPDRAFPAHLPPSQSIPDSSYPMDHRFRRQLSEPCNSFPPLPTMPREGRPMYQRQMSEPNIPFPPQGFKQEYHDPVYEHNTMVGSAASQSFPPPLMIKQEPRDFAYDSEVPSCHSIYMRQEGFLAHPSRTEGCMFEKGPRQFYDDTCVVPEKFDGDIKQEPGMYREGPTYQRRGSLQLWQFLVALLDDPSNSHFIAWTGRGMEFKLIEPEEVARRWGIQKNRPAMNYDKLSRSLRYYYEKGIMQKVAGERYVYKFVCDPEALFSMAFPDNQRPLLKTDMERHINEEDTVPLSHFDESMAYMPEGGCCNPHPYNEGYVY
Chain of SPIB (Q01892 whole entry): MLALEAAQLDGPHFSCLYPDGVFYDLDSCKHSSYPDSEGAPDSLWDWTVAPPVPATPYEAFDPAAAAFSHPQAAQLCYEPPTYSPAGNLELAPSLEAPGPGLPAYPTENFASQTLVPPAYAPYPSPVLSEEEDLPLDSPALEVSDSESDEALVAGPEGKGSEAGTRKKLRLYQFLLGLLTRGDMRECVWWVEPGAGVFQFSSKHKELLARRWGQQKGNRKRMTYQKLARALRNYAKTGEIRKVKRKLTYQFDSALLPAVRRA
Chain of ETV6 (P41212 whole entry): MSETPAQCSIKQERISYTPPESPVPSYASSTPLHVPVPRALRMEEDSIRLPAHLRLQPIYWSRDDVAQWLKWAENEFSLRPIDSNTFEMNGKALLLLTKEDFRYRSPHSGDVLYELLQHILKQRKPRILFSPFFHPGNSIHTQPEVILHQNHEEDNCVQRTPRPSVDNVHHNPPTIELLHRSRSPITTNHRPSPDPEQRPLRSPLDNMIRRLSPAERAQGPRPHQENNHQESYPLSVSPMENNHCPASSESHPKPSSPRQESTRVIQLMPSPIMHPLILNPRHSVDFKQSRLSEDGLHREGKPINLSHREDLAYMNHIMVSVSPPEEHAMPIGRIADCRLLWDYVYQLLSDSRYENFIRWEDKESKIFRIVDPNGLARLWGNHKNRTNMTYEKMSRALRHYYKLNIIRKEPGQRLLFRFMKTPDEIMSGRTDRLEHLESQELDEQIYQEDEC
Chain of ELF4 (Q99607 whole entry): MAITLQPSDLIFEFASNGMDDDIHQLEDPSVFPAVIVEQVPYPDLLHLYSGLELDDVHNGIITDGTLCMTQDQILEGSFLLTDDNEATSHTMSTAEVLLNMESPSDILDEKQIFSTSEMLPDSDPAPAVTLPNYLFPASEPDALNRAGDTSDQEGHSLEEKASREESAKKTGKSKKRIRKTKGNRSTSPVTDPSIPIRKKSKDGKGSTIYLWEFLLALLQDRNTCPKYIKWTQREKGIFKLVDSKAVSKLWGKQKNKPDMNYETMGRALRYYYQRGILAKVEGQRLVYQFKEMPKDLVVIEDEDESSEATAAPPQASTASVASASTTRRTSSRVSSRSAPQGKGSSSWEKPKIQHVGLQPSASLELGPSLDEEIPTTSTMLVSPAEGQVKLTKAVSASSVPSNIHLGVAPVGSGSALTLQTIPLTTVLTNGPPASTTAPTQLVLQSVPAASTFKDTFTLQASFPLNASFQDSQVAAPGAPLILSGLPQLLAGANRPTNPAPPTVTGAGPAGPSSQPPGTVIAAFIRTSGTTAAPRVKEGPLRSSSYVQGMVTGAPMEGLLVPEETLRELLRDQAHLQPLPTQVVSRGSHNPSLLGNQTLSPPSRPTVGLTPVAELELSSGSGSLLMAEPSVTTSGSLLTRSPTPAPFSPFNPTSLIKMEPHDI

On to GTTTGC, for which the binding signal with FLI1 was 1.06 fold enrichment (6-mer frequency, TF over GST control); in the assay with ELK1, 1.11 fold enrichment (6-mer frequency, TF over GST control); in the assay with GABPA it was 1.04 fold enrichment (6-mer frequency, TF over GST control); with ELF1 it was 1.02 fold enrichment (6-mer frequency, TF over GST control); in the assay with EHF, 1.11 fold enrichment (6-mer frequency, TF over GST control); with SPIB, 1.07 fold enrichment (6-mer frequency, TF over GST control). Besides, the binding signal with ELK3 is 1.12 fold enrichment (6-mer frequency, TF over GST control); with SPIC it was 1.2 fold enrichment (6-mer frequency, TF over GST control); in the assay with ELF4 it was 1.15 fold enrichment (6-mer frequency, TF over GST control); in the assay with ELK4, 1.17 fold enrichment (6-mer frequency, TF over GST control); with ELF3 it was 1.23 fold enrichment (6-mer frequency, TF over GST control); with ETV1, 1.14 fold enrichment (6-mer frequency, TF over GST control). Further, the binding signal with ERF is 1.1 fold enrichment (6-mer frequency, TF over GST control); with ETV3L, 1.05 fold enrichment (6-mer frequency, TF over GST control); with ETV7, 1.01 fold enrichment (6-mer frequency, TF over GST control); with ETV3 it was 1.1 fold enrichment (6-mer frequency, TF over GST control); with ETV6 it was 1.02 fold enrichment (6-mer frequency, TF over GST control).
